The values below come from PubChem BioAssay.

Active and inactive are the calls of the source.

For assay [1], the target named is Albumin (Bos taurus) (UniProt P02769). Nature of the assay: compounds binding labelled BSA control protein – biochemical, small-molecule microarray, Alexa647 label, 635/667 nm fluorescence, artefact control for SMM control protein annotation, profiling panel (AID 1118).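 Further: score merges 667 nm emission intensity and signal-to-noise per printed compound spot.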 Particulars: BSA-A647 binding, fluorescence 635 nm, higher = more signal.
Sequence of Albumin (Bos taurus) (P02769 whole entry, looked up): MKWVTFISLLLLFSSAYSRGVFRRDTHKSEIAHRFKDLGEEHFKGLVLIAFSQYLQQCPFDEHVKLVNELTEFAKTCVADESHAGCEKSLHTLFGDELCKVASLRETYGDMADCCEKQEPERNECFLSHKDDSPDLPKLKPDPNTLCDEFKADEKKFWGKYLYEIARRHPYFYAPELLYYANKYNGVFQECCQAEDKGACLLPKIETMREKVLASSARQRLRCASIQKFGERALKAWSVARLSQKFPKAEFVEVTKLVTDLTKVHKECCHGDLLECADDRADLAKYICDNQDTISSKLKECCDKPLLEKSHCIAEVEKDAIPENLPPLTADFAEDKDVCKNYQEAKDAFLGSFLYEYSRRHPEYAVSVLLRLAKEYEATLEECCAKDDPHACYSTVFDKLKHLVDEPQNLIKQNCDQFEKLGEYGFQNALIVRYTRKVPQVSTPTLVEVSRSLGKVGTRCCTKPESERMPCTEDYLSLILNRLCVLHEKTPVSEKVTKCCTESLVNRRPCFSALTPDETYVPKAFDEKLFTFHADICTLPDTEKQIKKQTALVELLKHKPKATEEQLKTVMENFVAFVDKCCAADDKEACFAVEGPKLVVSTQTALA
Assay [2] is described as follows: probe aXIP binding to arrayed compounds – biochemical, NeuroSMM set, 635/667 nm fluorescence, primary screen (AID 1119).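 Further: probe is the protein aXip251-270 applied at 1 µg/mL to compound-printed slides; binding of probe to printed compounds measured as 667 nm fluorescence plus signal to noise.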 Particulars: small-molecule microarray, higher = more signal, called active from +8 up or from −8 down.
The nature of assay [3]: probe aNOTCH3 binding on compound microarray – biochemical, small-molecule microarray, 635/667 nm fluorescence, primary screen (AID 1120).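 Further: probe is a biotin-tagged antibody raised against NOTCH3 rather than NOTCH3 protein; score merges spot fluorescence near 667 nm with spot signal to noise.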 Particulars: higher = more signal.
The nature of assay [4]: probe aNOTCH2 binding on compound microarray – biochemical, small-molecule microarray, 635/667 nm fluorescence, primary screen (AID 1121).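 Further: score merges feature fluorescence read at 667 nm with its signal to noise.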 Particulars: higher = more signal.
For assay [5], the target named is Carbonic anhydrase 2 (Homo sapiens) (UniProt P00918). Nature of the assay: compounds binding carbonic anhydrase 2 – biochemical, small-molecule microarray, Alexa647-labelled CAII, profiling panel (AID 1122). Particulars: CAII-A647 binding fluorescence, higher = more signal.
Assay [6] is described as follows: COS7 lysate on small-molecule microarray, probe aHis, 635 nm (AID 1123).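 Further: z-score combines 667nm fluorescence intensity with signal-to-noise per printed compound spot.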 Particulars: COS7 cell lysate, fluorescence, higher = more signal.
Assay [7] can be described thus: probe aLAP1 signal on lysate-treated microarray – cell lysate, small-molecule microarray, COS7 lysate, primary screen (AID 1124).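 Further: lysate comes from COS7 cells expressing LAP1 and is applied at 0.3 µg/mL; score merges spot fluorescence near 667 nm with signal-to-noise over triplicate slides.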 Particulars: probe aLAP1, fluorescence, higher = more signal.
Assay [8] deals with Sam68 (KHDRBS1). Nature of the assay: compounds binding KHDRBS1 protein – biochemical, small-molecule microarray, 635 nm fluorescence, primary screen (AID 1125).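 Further: score merges 667 nm channel intensity with signal to noise over triplicate slides.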 Particulars: higher = more signal.
The subject of assay [9] is Chordin-like protein 2 (CHRDL2). Nature of the assay: compounds binding chordin-like 2 – biochemical, small-molecule microarray, 635 nm fluorescence, primary screen (AID 1126).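 Further: printed compound slides probed with Chrdl2 protein at 4 µg/mL for 1 h at 4 C; score merges 667 nm emission intensity with signal to noise over three replicate slides.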 Particulars: fluorescence 635 nm, higher = more signal.
Assay [10] has as its target Concanavalin-A (Canavalia ensiformis) (UniProt P02866). In words: compounds binding concanavalin A lectin – biochemical, small-molecule microarray, Alexa647 label, 635 nm, artefact control for SMM control protein annotation, primary screen (AID 1127).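 Further: z combines 667 nm emission intensity with signal-to-noise across three replicate slides.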 Particulars: ConA-A647 binding fluorescence, higher = more signal.
Assay [11] is described as follows: compounds binding Alexa647 anti-His antibody – biochemical, small-molecule microarray, 635 nm fluorescence, artefact control for SMM control protein annotation, primary screen (AID 1128).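 Further: score merges feature fluorescence with signal-to-noise for each printed compound spot.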 Particulars: higher = more signal.
Assay [12] relates to Human papillomavirus type 1a E7 protein (residues 1-88). Nature of the assay: HPV1a E7 small-molecule binders, primary screen, biochemical, small-molecule microarray, residues 1-88, 635 nm (AID 1129). Particulars: small-molecule microarray binding, fluorescence 635 nm; higher = more signal.
Assay [13] concerns the target Focal adhesion kinase 1 (Homo sapiens) (UniProt Q05397). Nature of the assay: PTK2 protein binding on printed compound slides – biochemical, small-molecule microarray, 635/667 nm fluorescence, BSA, DTT, primary screen (AID 1130).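 Further: composite of spot emission at 667 nm and signal to noise over triplicate slides.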 Particulars: 635 nm fluorescence, higher = more signal.
Assay [14] concerns Fibrinogen (Alexa647-labelled). Nature of the assay: Alexa647-fibrinogen binding to printed small molecules – biochemical, small-molecule microarray, 635/667 nm fluorescence, artefact control for SMM control-protein annotation, profiling panel (AID 1131).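 Further: z-score merges 667 nm fluorescence with per-spot signal-to-noise over triplicate slides.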 Particulars: fibrinogen-A647 binding fluorescence, higher = more signal.
Assay [15] addresses Follistatin (Homo sapiens) (UniProt P19883). Nature of the assay: FST protein binding to printed compounds – biochemical, small-molecule microarray, 635/667 nm fluorescence, primary screen (AID 1132). Particulars: 635 nm fluorescence, higher = more signal.
For assay [16], the target named is Fibroblast growth factor 2 (Homo sapiens) (UniProt P09038). In words: basic fibroblast growth factor binding to printed compounds – biochemical, small-molecule microarray, 635/667 nm fluorescence, primary screen (AID 1133). Particulars: FGF2, fluorescence 635/667, higher = more signal.
Sequence of Fibroblast growth factor 2 (Homo sapiens) (P09038 whole entry, looked up): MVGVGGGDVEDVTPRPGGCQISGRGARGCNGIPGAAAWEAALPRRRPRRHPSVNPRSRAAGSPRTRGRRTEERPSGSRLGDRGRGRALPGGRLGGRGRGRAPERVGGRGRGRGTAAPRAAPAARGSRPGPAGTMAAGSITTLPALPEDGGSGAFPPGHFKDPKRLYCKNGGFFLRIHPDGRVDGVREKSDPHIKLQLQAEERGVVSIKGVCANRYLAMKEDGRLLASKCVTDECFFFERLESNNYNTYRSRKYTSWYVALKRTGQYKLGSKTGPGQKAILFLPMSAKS
The nature of assay [17]: JC-1 mitochondrial potential readout, lung cancer cells – cell-based, A549, JC-1 fluorescence, basal, 24 h, 100 nL, profiling panel (AID 1138).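 Further: A549 lung adenocarcinoma cells under basal conditions with no added stimulus; test concentration not given here.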 Particulars: higher = more signal.
Assay [18] relates to Lefty1. In words: Lefty1 protein binding to printed compounds – biochemical, small-molecule microarray, 635/667 nm fluorescence, primary screen (AID 1139). Particulars: fluorescence 635/667, higher = more signal.
For assay [19], the system named is wheat germ agglutinin (Triticum aestivum), Alexa647-labelled. Nature of the assay: Alexa647-WGA lectin binding to printed small molecules – biochemical, small-molecule microarray, 635/667 nm fluorescence, artefact control for SMM control-protein annotation, profiling panel (AID 1140).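 Further: score merges 667 nm feature emission with signal to noise over triplicate slides.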 Particulars: WGA-A647 binding, 635 nm fluorescence, higher = more signal.
For assay [20], the target named is Luciferin 4-monooxygenase (Photinus pyralis) (UniProt P08659). In words: inhibition of purified Photinus pyralis luciferase – biochemical, luminescence, purified enzyme, 2006 set, primary screen (AID 1141).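 Further: cell-free assay with purified firefly luciferase at 100 ng per well in PBS; test concentration not given here.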 Particulars: purified firefly luciferase, SteadyGlo luminescence, 30 min; higher = more signal, called active from +8 up or from −8 down.
Sequence of Luciferin 4-monooxygenase (Photinus pyralis) (P08659 whole entry, looked up): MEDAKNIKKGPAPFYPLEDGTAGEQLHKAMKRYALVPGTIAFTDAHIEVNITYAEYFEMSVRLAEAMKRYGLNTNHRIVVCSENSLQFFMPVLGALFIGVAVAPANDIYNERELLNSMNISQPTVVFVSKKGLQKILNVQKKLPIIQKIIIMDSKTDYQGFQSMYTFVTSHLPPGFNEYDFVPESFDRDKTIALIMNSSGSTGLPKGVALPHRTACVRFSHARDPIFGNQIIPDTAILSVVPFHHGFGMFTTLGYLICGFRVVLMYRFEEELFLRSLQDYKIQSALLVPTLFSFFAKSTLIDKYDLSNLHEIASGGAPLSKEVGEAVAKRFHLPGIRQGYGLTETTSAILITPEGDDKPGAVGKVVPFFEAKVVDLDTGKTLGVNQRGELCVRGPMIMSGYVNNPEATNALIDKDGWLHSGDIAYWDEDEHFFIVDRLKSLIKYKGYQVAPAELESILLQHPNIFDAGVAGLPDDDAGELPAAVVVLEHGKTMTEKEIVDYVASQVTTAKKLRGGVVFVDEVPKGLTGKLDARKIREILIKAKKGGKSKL

Sequence of Focal adhesion kinase 1 (Homo sapiens) (Q05397 whole entry, looked up): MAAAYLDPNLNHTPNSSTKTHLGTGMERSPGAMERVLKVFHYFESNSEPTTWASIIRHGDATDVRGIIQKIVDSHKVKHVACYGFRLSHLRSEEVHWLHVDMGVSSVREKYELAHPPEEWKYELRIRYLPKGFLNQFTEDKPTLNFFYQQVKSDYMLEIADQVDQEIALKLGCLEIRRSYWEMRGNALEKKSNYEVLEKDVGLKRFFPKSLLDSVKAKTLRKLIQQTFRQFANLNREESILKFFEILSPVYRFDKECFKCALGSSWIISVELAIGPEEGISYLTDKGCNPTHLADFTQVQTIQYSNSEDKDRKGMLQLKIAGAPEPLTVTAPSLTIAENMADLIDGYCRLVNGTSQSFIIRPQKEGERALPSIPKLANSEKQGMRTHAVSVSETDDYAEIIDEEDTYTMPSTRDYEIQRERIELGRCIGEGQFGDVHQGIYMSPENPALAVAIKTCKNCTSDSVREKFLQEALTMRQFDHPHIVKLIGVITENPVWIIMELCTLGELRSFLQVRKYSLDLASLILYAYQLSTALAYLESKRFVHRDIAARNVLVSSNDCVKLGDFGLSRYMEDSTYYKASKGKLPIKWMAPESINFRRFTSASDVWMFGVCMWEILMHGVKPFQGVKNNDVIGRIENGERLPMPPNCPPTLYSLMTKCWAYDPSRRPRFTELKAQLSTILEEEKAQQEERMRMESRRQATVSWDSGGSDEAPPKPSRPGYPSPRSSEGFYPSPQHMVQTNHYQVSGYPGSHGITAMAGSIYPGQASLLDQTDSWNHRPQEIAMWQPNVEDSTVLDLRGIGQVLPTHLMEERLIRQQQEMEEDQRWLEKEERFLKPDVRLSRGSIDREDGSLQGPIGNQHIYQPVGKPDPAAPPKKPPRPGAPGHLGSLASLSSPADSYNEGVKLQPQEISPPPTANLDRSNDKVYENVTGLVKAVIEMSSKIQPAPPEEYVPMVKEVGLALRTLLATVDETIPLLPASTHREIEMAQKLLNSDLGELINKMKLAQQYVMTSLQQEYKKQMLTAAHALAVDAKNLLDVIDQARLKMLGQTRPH
Sequence of Concanavalin-A (Canavalia ensiformis) (P02866 whole entry, looked up): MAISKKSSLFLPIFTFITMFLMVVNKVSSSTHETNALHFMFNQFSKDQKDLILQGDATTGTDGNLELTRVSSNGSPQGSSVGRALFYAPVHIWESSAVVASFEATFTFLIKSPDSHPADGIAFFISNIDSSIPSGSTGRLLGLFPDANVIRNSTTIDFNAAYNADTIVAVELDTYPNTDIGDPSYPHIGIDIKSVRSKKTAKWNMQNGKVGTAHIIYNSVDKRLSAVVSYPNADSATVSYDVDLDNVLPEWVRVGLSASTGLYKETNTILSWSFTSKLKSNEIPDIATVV
Sequence of Follistatin (Homo sapiens) (P19883 whole entry, looked up): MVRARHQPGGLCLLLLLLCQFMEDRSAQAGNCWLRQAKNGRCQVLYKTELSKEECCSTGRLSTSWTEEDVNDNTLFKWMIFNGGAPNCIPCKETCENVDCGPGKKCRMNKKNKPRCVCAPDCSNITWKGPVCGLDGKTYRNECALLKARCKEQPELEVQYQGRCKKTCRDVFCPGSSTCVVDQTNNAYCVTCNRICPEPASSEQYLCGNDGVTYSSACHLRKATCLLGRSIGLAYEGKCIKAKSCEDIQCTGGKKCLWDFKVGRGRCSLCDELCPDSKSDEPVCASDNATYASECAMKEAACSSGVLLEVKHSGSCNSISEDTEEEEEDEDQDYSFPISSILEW

Consider `CCOC(=O)[C@H](Cc1ccccc1)NC(=O)CCC1CC(OC(=O)NCc2ccc3c(c2)OCO3)CC2(CCCC(COC(=O)NCCCN3CCCC3=O)O2)O1` (stereo not given in full), for which the composite z-score in assay [1] is 0.613; in [3], -0.0204; in assay [4], -0.179; in assay [5], 0.454; in [6] it was 1.27; in [7] it was 0.334. Moreover, the composite z-score was determined as 1.32 in assay [8]; 0.329 in assay [9]; 1.1 in [10]; 0.556 in assay [11]; 0.959 in assay [12]; 0.28 in assay [13]. The composite z-score in assay [14] amounted to 0.87; in [15], 0.72; in [16], 0.537; in assay [18], 0.428; in [19] it was 0.305. In addition, the composite Z-score in [2] was 0.581 (inactive). Moreover, the z-score in assay [17] is 0.232; in assay [20] it was 1.12 (inactive).
For `CN1CCc2nc(-c3ccccc3)c(-c3ccccc3)cc2C1`, the composite z-score was 0.0013 in assay [1]; -0.0343 in assay [3]; -0.115 in assay [4]; -0.132 in assay [5]; -0.0596 in assay [6]; -0.247 in assay [7]. For the same molecule, the composite z-score in [8] was -0.23; in [9] it was 0.58; in assay [10], 0.486; in assay [11] it was 0.532; in assay [12], 0.26; in [13] it was 0.163. Also, the composite z-score was 0.547 in [14]; 0.397 in assay [15]; 0.325 in assay [16]; 0.256 in [18]; -0.0097 in [19]. In assay [2], the composite Z-score is -0.341 (inactive). Also, the z-score in [17] is 0.0181; in [20], -0.133 (inactive).
Take `O=C1CCCC=C1C(O)c1ccc([N+](=O)[O-])cc1` (stereo not given): the composite z-score in assay [1] is 0.265; in assay [3], 0.0494; in [4] it was -0.148; in assay [5], -0.187; in assay [6], -0.251; in assay [7] it was 0.0252. For the same molecule, the composite z-score was -0.311 in assay [8]; 0.0616 in assay [9]; -0.343 in [10]; -0.162 in [11]; 0.154 in assay [12]; -0.126 in assay [13]. Moreover, the composite z-score in assay [14] was -0.101; in assay [15] it was -0.102; in assay [16], 0.511; in assay [18], 0.0283; in [19] it was -0.199. Also, in [2], the composite Z-score is -0.163 (inactive). Also, the z-score in [17] is -0.115; in [20] it was -0.171 (inactive).
As to `C[C@]12CCC3c4ccc(OCC5CO5)cc4CCC3C1CC[C@@H]2O` (stereo not given in full), the composite z-score in assay [1] is 0.754; in assay [3], -0.0932; in assay [4], 0.0365; in [5] it was 0.646; in assay [6], 0.528; in assay [7], 0.414. The composite z-score came to 0.759 in assay [8]; 0.118 in assay [9]; 0.961 in assay [10]; 1.19 in assay [11]; 1.14 in assay [12]; 0.492 in assay [13]. The composite z-score was 1 in assay [14]; 0.137 in assay [15]; -0.2 in [16]; -0.005 in assay [18]; 1.05 in assay [19]. For the same molecule, the composite Z-score in assay [2] was 0.257 (inactive). For the same molecule, the values for the z-score in assay [17] and in assay [20] were 4.51 and -0.466 (inactive), respectively.
Consider `CC(CCN1CCCCc2nc(C)c(C)cc21)=NO[C@H](C)c1cn([C@@H]2COC[C@H]2O)nn1`, for which the composite z-score in assay [1] is 0.43; in assay [3] it was 0.156; in assay [4], 0.0097; in assay [5] it was 0.616; in [6] it was 0.298; in assay [7], 0.0986. Besides, the composite z-score stood at 1.2 in [8]; 1.49 in assay [9]; 0.685 in assay [10]; 0.968 in [11]; 0.12 in assay [12]; 0.422 in assay [13]. The composite z-score in assay [14] is 0.41; in assay [15] it was 1.26; in assay [16], 1.33; in assay [18] it was 1.38; in assay [19] it was -0.0522. Further, the composite Z-score in assay [2] is -1.61 (inactive). In addition, the z-score in [17] was -0.624; in assay [20], 1.05 (inactive).
